SARS PLP yeast: SARS-CoV PLP inhibition in yeast; Potency, µM (top dose mostly 32.9 µM), usual class: activators; S. cerevisiae expressing SARS-CoV PLpro, growth rescue; AID 485353; hit rate 0.19% among 330,000; calls by dose curve; also: nearly all actives have a fitted effect of over 55% in size
Pf growth 48h: inhibits P. falciparum growth in the first generation, 48 h; P. falciparum luciferase growth in erythrocytes, 48 h; hit rate 5.9% among 310,000; Potency, µM (highest dose often 28.7 µM), most hits filed as inhibitors
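Here the parasites carry a stable luciferase gene and grow inside erythrocytes in Albumax-based RPMI medium with compound for one erythrocytic cycle. Activity is scored as loss of luminescent signal.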
AMA1-RON2 inh: inhibitors of Plasmodium falciparum AMA1-RON2 interaction | hit rate 0.2% among 360,000 | Potency, µM (highest dose often 58.2 µM), most hits filed as inhibitors | AlphaScreen AMA1-biotinylated RON2 peptide binding | AID 720542; also: nearly all actives have a fitted effect of over 45% in size
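AMA1 (3D7) with his tag at 25 nM final met compounds first, then biotinylated RON2 peptide at 25 nM; detection used donor plus acceptor beads, 10 µg/mL apiece, read by AlphaScreen after 30 min at room temperature.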
Pf growth 96h: inhibits malaria parasite growth, 96 h; P. falciparum luciferase reporter growth, 96 h; Potency, µM (titrated, usually from 28.7 µM), usual class: inhibitors; hit rate 6.9% among 320,000; AID 504834
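Plates of compound plus infected erythrocytes (2% hematocrit, 0.05% parasitemia final) incubate 96 hours, 37 C, 5% CO2. Detection reagent added; reduced luminescence from the parasites' luciferase reporter flags inhibition.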
Hits are given with their value; [ ] = remark or other dose. Hits are enriched below; roughly 9.4% of the tested compounds scored in any of these assays. Unless noted, calls follow the shape of the dose curve; as a rule, active = well fitted curve in the direction sought with a large enough effect; inconclusive = small, poorly fitted or top-dose-only effect, or another doubt; inactive = no such curve, though single readings can be large; an effect the other way counts as inactive or inconclusive.

`Nn1c(SCc2ccccc2F)nnc1-c1ccccn1` gave SARS PLP yeast inactive, Pf growth 48h inactive, AMA1-RON2 inh inconclusive and Pf growth 96h inactive.
`O=C(NCc1ccco1)c1sc2ccccc2c1Cl` gave SARS PLP yeast inactive, Pf growth 48h inactive, AMA1-RON2 inh inactive and Pf growth 96h 3.29µM.
For CCN(CC)S(=O)(=O)c1cccc(-c2nnc(SCCCC(=O)c3ccc(F)cc3)o2)c1 the results were SARS PLP yeast inactive, Pf growth 48h 9.3µM, AMA1-RON2 inh inactive and Pf growth 96h inactive.
Screening CNC(=O)Nc1ccccc1F returned SARS PLP yeast inactive, AMA1-RON2 inh inactive and Pf growth 96h inactive.
CCC1CCCCN1CCCNC(=O)c1ccc2c(c1)NC(=O)CS2 (stereo not drawn) was read as SARS PLP yeast inactive, Pf growth 48h inconclusive, AMA1-RON2 inh inactive and Pf growth 96h inactive.
Screening CCc1ccc(OCc2cccc(C(=O)N/N=C\c3cnn(C)c3C)c2)cc1 returned SARS PLP yeast inactive, Pf growth 48h inactive, AMA1-RON2 inh inactive and Pf growth 96h inactive.
For Cc1c(C(=O)N2CCN(C(c3ccccc3)c3ccccc3)CC2)oc2ccccc12 the results were SARS PLP yeast inactive, Pf growth 48h 6.57µM, AMA1-RON2 inh inactive and Pf growth 96h 14.7µM.
For O=C(CSCC(=O)OCC(=O)c1ccc(Br)cc1)Nc1cccc2ccccc12 the results were SARS PLP yeast inactive, Pf growth 48h inactive, AMA1-RON2 inh inactive and Pf growth 96h inactive.
Screening CS(=O)(=O)N1CCN(C(=S)NCc2ccc(F)cc2)CC1 returned SARS PLP yeast inactive, Pf growth 48h inactive, AMA1-RON2 inh inactive and Pf growth 96h inactive.
For CSc1c2c(nc3ncnn13)CCC2 the results were SARS PLP yeast inactive, Pf growth 48h inconclusive, AMA1-RON2 inh inactive and Pf growth 96h 9.28µM.
CCC1CCCCN1CCCNC(=O)CSc1nc2nc(C)c(Cc3ccccc3Cl)c(C)n2n1 (stereo not drawn) was read as SARS PLP yeast inactive, Pf growth 48h inconclusive, AMA1-RON2 inh inactive and Pf growth 96h inactive.
Screening O=S(=O)(c1ccccc1)N1CCN(C(=S)NCc2ccccc2)CC1 returned SARS PLP yeast inactive, Pf growth 48h 2.6µM, AMA1-RON2 inh inactive and Pf growth 96h 2.1µM.
COc1cc2c(cc1OC)CN(C(=O)c1cc(C3CC3)nn1-c1ccccc1)CC2 was read as SARS PLP yeast inactive, Pf growth 48h inconclusive, AMA1-RON2 inh inactive and Pf growth 96h 5.86µM.
CCOc1ccccc1CNC(=O)c1cc2oc3ccccc3c2n1CC was read as SARS PLP yeast inactive, AMA1-RON2 inh inactive and Pf growth 96h 1.2µM.
`COc1cc(C2c3cc4c(cc3C(O[C@@H]3OC5COC(c6cccs6)OC5C(O)C3O)C3COC(=O)C23)OCO4)cc(OC)c1O` (stereo partly drawn) gave Pf growth 48h 0.54µM and Pf growth 96h 0.48µM.
`CC(=O)c1cccc(NC(=O)CSc2nc(N3CCOCC3)nc(N3CCOCC3)n2)c1` gave SARS PLP yeast inactive, Pf growth 48h inactive, AMA1-RON2 inh inactive and Pf growth 96h inactive.
For COc1ccc(-n2c(SCC(=O)O)nnc2-c2ccc(NC(=O)c3ccccc3)cc2)cc1 the results were SARS PLP yeast inactive, Pf growth 48h 5.2µM, AMA1-RON2 inh inactive and Pf growth 96h inactive.
COc1ccccc1N(CC(=O)NCCSCc1ccc(Cl)cc1)S(C)(=O)=O was read as SARS PLP yeast inactive, Pf growth 48h inactive[0.00184 µM], AMA1-RON2 inh inactive and Pf growth 96h inconclusive.
For COc1ccc(NC(=O)CN2CCc3ccccc3C2)cc1S(=O)(=O)N1CCOCC1 the results were SARS PLP yeast inactive, Pf growth 48h inconclusive, AMA1-RON2 inh inactive and Pf growth 96h inconclusive.
CCN1c2ccccc2N(C)C1(C)c1ccccc1 (stereo not drawn) was read as SARS PLP yeast inactive, Pf growth 48h 2.6µM, AMA1-RON2 inh 32µM and Pf growth 96h inactive.
For CCN(CC)C(=O)c1cccc(NC(=O)c2cc(C3CC3)nc3c2cnn3C(C)C)c1 the results were SARS PLP yeast inactive, Pf growth 48h inconclusive, AMA1-RON2 inh inactive and Pf growth 96h 5.22µM.
Screening Cc1ccccc1-n1c(Cn2c(=O)sc3ccccc32)nnc1SCC(=O)N1CCCC1 returned SARS PLP yeast inactive, Pf growth 48h inconclusive, AMA1-RON2 inh inactive and Pf growth 96h inconclusive.
Screening Cc1ccc(C(=O)Nc2cccc(-c3cn4ccccc4n3)c2)cc1 returned SARS PLP yeast inactive, Pf growth 48h inactive, AMA1-RON2 inh inactive and Pf growth 96h 13µM.
`Cc1c(NC(=O)CSc2nnc3c4ccccc4n(CCc4ccccc4)c3n2)c(=O)n(-c2ccccc2)n1C` gave SARS PLP yeast inactive, Pf growth 48h inactive, AMA1-RON2 inh inactive and Pf growth 96h inactive.
`Cc1cccc(C(=O)O/N=C/c2c(Cl)n(C)c3ccccc23)c1` gave SARS PLP yeast inactive, Pf growth 48h inactive, AMA1-RON2 inh inactive and Pf growth 96h inactive.
CC1(C)CC(=O)C(N=Nc2cc(Cl)c(Cl)c(Cl)c2)=C(O)C1 was read as SARS PLP yeast inactive, AMA1-RON2 inh inactive and Pf growth 96h inactive.
`CCC(=O)N1CCN(c2ccc(Cl)cc2NC(=O)c2ccc(N3CCCC3)c([N+](=O)[O-])c2)CC1` gave SARS PLP yeast inactive, Pf growth 48h inconclusive, AMA1-RON2 inh inactive and Pf growth 96h 1.85µM.
Screening C=CCNC(=O)NC(=O)c1csc([N+](=O)[O-])c1 returned SARS PLP yeast inactive, Pf growth 48h inactive, AMA1-RON2 inh inactive and Pf growth 96h inactive.
O=C(NNc1ccc([N+](=O)[O-])cc1[N+](=O)[O-])C1C2CCCCC21 (stereo not drawn) was read as SARS PLP yeast inactive, Pf growth 48h inactive, AMA1-RON2 inh inactive and Pf growth 96h inactive.
CCOC(=O)C1CCN(Cc2nnc(-c3ccccc3C)o2)CC1 was read as SARS PLP yeast inactive, Pf growth 48h inactive, AMA1-RON2 inh inactive and Pf growth 96h inactive.
`Cc1nn(Cc2ccc(Cl)c(Cl)c2)c(C)c1NC(=O)c1noc2c1CCCCC2` gave SARS PLP yeast inactive, Pf growth 48h inactive, AMA1-RON2 inh inactive and Pf growth 96h 6.57µM.
NC(=O)[C@@H]1CC2(CC(c3cccc(NC(=O)COc4ccc(Cl)cc4)c3)=NO2)CN1C(=O)c1ccccc1 (stereo partly drawn) was read as SARS PLP yeast inactive, Pf growth 48h 10µM, AMA1-RON2 inh inactive and Pf growth 96h 13µM.
Cc1cc(NC(=O)c2ccccc2)ncc1NC(=O)c1cccs1 was read as SARS PLP yeast inactive, Pf growth 48h inactive, AMA1-RON2 inh inactive and Pf growth 96h inactive.
O=[N+]([O-])c1cccc(S(=O)(=O)N2CCN(c3ccccn3)CC2)c1 was read as SARS PLP yeast inactive, Pf growth 48h inactive, AMA1-RON2 inh inactive and Pf growth 96h 10µM.
`CCn1ccnc1CNC(=O)C1CCC(=O)N(Cc2ccccc2F)C1` (stereo not drawn) gave SARS PLP yeast inactive, Pf growth 48h inactive, AMA1-RON2 inh inactive and Pf growth 96h 12µM.
Screening Cc1nn(-c2nnc(NCc3ccccc3)nn2)c(C)c1Br returned SARS PLP yeast inactive, Pf growth 48h 0.59µM, AMA1-RON2 inh inactive and Pf growth 96h 0.33µM.
